# Reference: PubChem BioAssay (EPA / NIEHS)
# Where “and” joins values, the source holds several entries; their conditions need not be identical. Equal values may be shown once. Where a structure was tested more than once in an assay, its records may differ in their call. Calls of active or inactive are those of the source. The calls were made as follows: active = hit-call score of the fitted dose curve at least 0.9, where 1 is the maximum; inactive = score below 0.9.
# Experiment: ATG_AP_1_CIS: Attagene CIS-FACTORIAL HepG2 Assay for human Activator Protein 1 (AP-1) (AID 2282931)
# Conditions: HepG2 Attagene cis-factorial AP-1 reporter mRNA; actives raise or lower the signal
# Method: ATG_CIS is a cell-based, multiplexed-readout assay that uses HepG2, a human liver cell line, with measurements taken at 24 hours after chemical dosing in a 24-well plate.ATG_AP_1_CIS is one of 52 assay component(s) measured or calculated from the ATG_CIS assay. It is designed to make measurements of mRNA induction, a form of inducible reporter, as detected with fluorescence intensity signals by Reverse transcription polymerase chain reaction (RT-PCR) and Capillary electrophoresis technology.Data from the assay component ATG_AP_1_CIS was analyzed into 1 assay endpoint. This assay endpoint, ATG_AP_1_CIS, was analyzed with bidirectional fitting relative to DMSO as the negative control and baseline of activity. Using a type of inducible reporter, measures of mRNA for gain or loss-of-signal activity can be used to understand the reporter gene at the transcription factor-level as they relate to the gene FOS and JUN. Furthermore, this assay endpoint can be referred to as a primary readout, because this assay has produced multiple assay endpoints where this one serves a reporter gene function. To generalize the intended target to other relatable targets, this assay endpoint is annotated to the dna binding intended target family, where the subfamily is basic leucine zipper.
# Human liver HepG2 cells are transiently transfected with multiple reporter transcription units (MRTUs) in 6-well plates using FuGene 6 reagent (Roche; 3 ml FuGene/1 mg DNA). The MRTU constructs are regulated by a cis-regulating element (promoter). […] A major difference between the CIS and TRANS system is that in CIS activities of endogenous TFs are measured, whereas the TRANS assay evaluates changes in activities of exogenous, chimeric NR-Gal4 proteins. […] At the end of 24 hour incubation, total RNA was isolated using TriZol reagent (Invitrogen). The isolated RNA is then reverse-transcribed using oligo(dT) primer and Mo-MLV reverse transcriptase (Invitrogen) with DNAse I (Ambion) treatment for 30 min. The one-tenth of the produced cDNA was amplified by PCR using Taq DNA polymerase (Invitrogen) and two reporter sequence-specific primers. The PCR products were fluorescently labeled by primer extension with 6-arboxyfluorescein (6-FAM) 5'-labeled reporter sequence-specific primer (2 min at 95 C, 20 s at 68 C and 10 min at 72 C) and these products were digested with 5U of HpaI (New England Biolabs) for 2h at 37 C. The fragments were purified using Qiaquick PCR columns (Qiagen), analyzed on an ABI 3130xL genetic analyzer (Applied Biosystems) with peak positions identified by using a set of X-rhodamine (ROX)-labeled MapMarker1000 molecular weight standards (BioVentures). The raw capillary electrophoresis data was processed using Attagraph software (Attagene).
Compound,AC50,outcome
Nc1ccc(Cl)cc1N,9.15 µM (active),
O=[N+]([O-])C(Br)(CO)CO,25.2 µM (active),
CCC[CH2][Sn]([Cl])([CH2]CCC)[CH2]CCC,0.522 µM (active),
CN(C)c1ccccc1,,inactive
ClC1=C(Cl)C2(Cl)C3C(Cl)C=CC3C1(Cl)C2(Cl)Cl (stereo not given),154 µM (active),
O=C(O)C1C2CCC(O2)C1C(=O)O (stereo not given),59 µM (active),
O=C1CCCO1,,inactive
Cc1cc(N=Nc2ccccc2C)ccc1N,,inactive
CCCCCCCCCCCCCN1CC(C)OC(C)C1 (stereo not given),50.9 µM (active),
O=C(Oc1ccc(Br)cc1)N1CCN2CCC1CC2,,inactive
Clc1ccc(C(c2ccc(Cl)cc2)C(Cl)Cl)cc1,50.9 µM (active),
CN(C)c1ccc(C(=O)c2ccc(N(C)C)cc2)cc1,,inactive
CC(C)(C)C(O)(CCc1ccc(Cl)cc1)Cn1cncn1 (stereo not given),140 µM (active),
Clc1ccccc1Cl,,inactive
CS(=O)(=O)NC(=O)c1cc(Oc2ccc(C(F)(F)F)cc2Cl)ccc1[N+](=O)[O-],,inactive
COC(=O)c1ccccc1N,,inactive
Cc1ccc(N=C=O)cc1N=C=O,,inactive
Oc1ccccc1Cl,,inactive
CCCCCOC(=O)c1ccccc1C(=O)OCCCCC,77.2 µM (active),
Oc1ccc2ccc3cccc4ccc1c2c34,,inactive

Compound,AC50,outcome
O=[N+]([O-])c1ccc(Oc2ccc(Cl)cc2Cl)cc1,,inactive
[O-][Cl+]O,,inactive
C=CCc1ccc2c(c1)OCO2,,inactive
c1ccc2c(c1)-c1cccc3cccc-2c13,,inactive
COP(=S)(OC)SCN1C(=O)c2ccccc2C1=O,,inactive
ClCCOCCCl,,inactive
CCNS(=O)(=O)C(F)(F)C(F)(F)C(F)(F)C(F)(F)C(F)(F)C(F)(F)C(F)(F)C(F)(F)F,29.9 µM (active) and 75.2 µM (active),inactive
ClC1=C(Cl)[C@]2(Cl)[C@H]3[C@H]([C@@H]4C=C[C@H]3C4)[C@@]1(Cl)C2(Cl)Cl,46.9 µM (active),
C[C@]12C=CC3=C4CCC(=O)C=C4CC[C@H]3[C@@H]1CC[C@@H]2O,,inactive
N#CC(Br)Br,,inactive
CCC(C)c1ccc(O)cc1 (stereo not given),69.8 µM (active),
OCCCl,,inactive
O=P(OCCCl)(OCCCl)OCCCl,,inactive
[As]#[In],,inactive
CCOC(=O)[C@]1(c2ccccc2)Oc2ccccc2[C@@H]1N,40 µM (active),
Cc1ccc(N)cc1,,inactive
CC(C)N(Cc1ccccc1)C(=O)C(C)(C)C,,inactive
Clc1ccc(C(c2ccc(Cl)cc2)C(Cl)(Cl)Cl)cc1,51.4 µM (active),
O=C(N[C@H](c1ccccc1)[C@@H]1CN2CCC1CC2)c1c(Cl)ccc(C(F)(F)F)c1Cl,,inactive
